Assay results taken from ChEMBL document CHEMBL3433997, “St. Jude Leishmania screening dataset” (2016).

Assays:
Type in all cases: functional
[1] = biological target: Solute carrier family 2, facilitated glucose transporter member 1 (Homo sapiens) (UniProt P11166); assay: ST_JUDE_LEISH: Cytotoxicity at 2uM final concentration against transgenic Leishmania Mexicana promastigotes LmGLUT1 that are glucose transport deficient and complemented with the human glucose transporter GLUT1. Activity is measured by DNA content using SYBR green in vitro
Solute carrier family 2, facilitated glucose transporter member 1 (Homo sapiens), sequence (P11166 whole entry): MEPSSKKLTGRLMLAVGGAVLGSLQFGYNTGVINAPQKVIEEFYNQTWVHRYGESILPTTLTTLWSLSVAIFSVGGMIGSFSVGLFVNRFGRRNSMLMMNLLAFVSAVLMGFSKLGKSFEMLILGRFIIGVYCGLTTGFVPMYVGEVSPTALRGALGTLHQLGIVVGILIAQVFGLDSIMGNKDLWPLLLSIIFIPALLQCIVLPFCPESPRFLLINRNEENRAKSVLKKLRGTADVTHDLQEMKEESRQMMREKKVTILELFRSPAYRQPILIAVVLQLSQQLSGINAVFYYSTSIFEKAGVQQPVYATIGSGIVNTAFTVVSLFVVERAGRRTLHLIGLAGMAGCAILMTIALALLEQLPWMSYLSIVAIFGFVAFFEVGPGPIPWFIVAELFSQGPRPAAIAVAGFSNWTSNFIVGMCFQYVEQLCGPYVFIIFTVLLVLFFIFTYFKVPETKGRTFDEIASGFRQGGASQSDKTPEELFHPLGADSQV

[2] = biological target: Hexose transporter 1 (Plasmodium falciparum) (UniProt O97467); assay: ST_JUDE_LEISH: Cytotoxicity at 2uM final concentration against transgenic Leishmania Mexicana promastigotes LmPfHT that are glucose transport deficient and complemented with the Plasmodium falciparum hexose transporter. Activity is measured by DNA content using SYBR green in vitro
[3] = biological target: Glucose transporter (Leishmania mexicana) (UniProt O61059); assay: ST_JUDE_LEISH: Cytotoxicity at 2uM final concentration against transgenic Leishmania Mexicana promastigotes LmGT2 that are glucose transport deficient and complemented with the L. Mexicana glucose transporter 2. Activity is measured by DNA content using SYBR green in vitro

O=C(Nc1ccc(N2CCN(Cc3ccccc3)CC2)cc1)c1cccs1 showed an inhibition [1] of 0.15%, an inhibition [2] of 0.83% and an inhibition [3] of -1.68%.

In the case of Cc1cc(=O)c(-c2ccc(Oc3ccc(C(F)(F)F)cc3)cc2)c(C)n1O, the inhibition [1] is reported as -1.23%, the inhibition [2] is reported as -2.25% and the inhibition [3] is reported as -1.9%.

COc1ccc2nccc([C@@H](O)CN3CCC(NC(=O)c4ccc(Cl)c(OC)c4)CC3)c2c1 was tested, and the inhibition [1] was 4.62%, the inhibition [2] was 7.71% and the inhibition [3] was 0.22%.

In the case of CC[C@H](C)CNC(=O)c1ccnc(-c2cccc(CN(C)C3CCN(C)CC3)c2)c1, the inhibition [1] is reported as 1.42%, the inhibition [2] is reported as 2.4% and the inhibition [3] is reported as 2.59%.

Work on O=C(Nc1cccc(-c2nn3ccccc3c2-c2ccnc(Nc3ccc(Cc4ccncc4)cc3)n2)c1)c1c(F)cccc1F yielded an inhibition [1] of 12%, an inhibition [2] of 17.3% and an inhibition [3] of 13.2%.

CC(Oc1ccc(C(=O)c2ccc(F)cc2)cc1)C(=O)N1CCc2ccccc21 (stereo unspecified) was tested, and the inhibition [1] was -1.44%, the inhibition [2] was -0.96% and the inhibition [3] was 0.7%.

In the case of O=C(Nc1cccc(-c2ccc(-c3nc4cc(C(F)(F)F)ccc4[nH]3)cc2)c1)c1cccnc1, the inhibition [1] is reported as 3.27%, the inhibition [2] is reported as 1.71% and the inhibition [3] is reported as -0.02%.

In the case of Cn1ccnc1Sc1ncccc1[N+](=O)[O-], the inhibition [1] is reported as -2.32%, the inhibition [2] is reported as 0.92% and the inhibition [3] is reported as 1.8%.

In the case of CCCCCCCCOc1c(OCC)cc(Cc2cnc(N)nc2N)cc1OCC, the inhibition [1] is reported as 13.7%, the inhibition [2] is reported as 7.75% and the inhibition [3] is reported as 2.94%.

Work on Cc1cc(C(F)(F)F)n2nc(C(=O)N(C)Cc3cncn3Cc3ccc(F)cc3)cc2n1 yielded an inhibition [1] of 0.88%, an inhibition [2] of 1.29% and an inhibition [3] of 1.49%.

With Cc1ccccc1C1CCN(C2CCC(NC(=O)c3ccc(-c4cc(C(F)(F)F)nn4C)s3)CC2)CC1 (stereo unspecified) the inhibition [1] was 10.8%, the inhibition [2] was 9.92% and the inhibition [3] was 9.51%.

Cc1cc(N[C@@H](CC(C)C)C(=O)Nc2ccccc2)nc(NCc2ccccc2C)n1 was tested, and the inhibition [1] was 8.7%, the inhibition [2] was 8.35% and the inhibition [3] was 5.01%.
